Consider 31 molecules from PubChem BioAssay (Tox21).

Where “and” joins values, the source holds several entries; their conditions need not be identical. Identical values can stand only once. Records with an inconclusive call do not appear. A call without a number means that no potency is given here. Where a structure was tested more than once in an assay, its records may differ in their call. Calls of active or inactive are those of the source. Calls come from the whole dose curve; as a rule, active = well fitted curve in the direction sought with a large enough effect in the repeat runs; inconclusive = weak or mixed curves; inactive = no such curve, though single readings can be large; an effect the other way counts as inactive or inconclusive.

System in one assay: not listed separately
Briefly: qHTS assay to identify aromatase inhibitors - cell viability counter screen (AID 743084).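 Note: cells stimulated with testosterone during compound exposure; nearly all actives have a fitted effect of over 55% in size.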 Note: potency is the fitted concentration of half-maximal effect. The following applies: MCF-7 aro ERE viability, CellTiter-Fluor, 24 h; series mostly up to 70.3 µM; activity change, negative = cytotoxicity: at the top concentration. (In general: qHTS replaces the single test concentration by a dilution series.)
On to `CC12CC1(C)C(=O)N(c1cc(Cl)cc(Cl)c1)C2=O` (stereo not drawn), for which the Potency result was “inactive”.

Consider `OCC(O)CCl` (stereo not drawn), for which the Potency result is “inactive”.

As to `N#Cc1cccc(C#N)c1`, the Potency result was “inactive”.

On to `Oc1c(Br)cc(Br)cc1Br`, for which the Potency entry was “inactive”.

On to `O=C(O)c1cc(Oc2ccc(C(F)(F)F)cc2Cl)ccc1[N+](=O)[O-]`, for which the Potency entry was “inactive”.

In the case of `Cc1ccc(O)c(C)c1`, the Potency entry was “inactive”.

Regarding `CNCC(O)c1ccc(O)cc1` (stereo not drawn), the Potency entry was “inactive”.

As for `CCOC(=O)CC(SP(=O)(OC)OC)C(=O)OCC` (stereo not drawn), the Potency entry is “inactive”.

On to `CCOP(=S)(OCC)Oc1cc(C)nc(C(C)C)n1`, for which the Potency result was “inactive and 27.3 µM (active)”.

With `CNC(=O)O/N=C/C(C)(C)SC`, the Potency entry is “inactive”.

On to `COP(=S)(OC)SCN1C(=O)c2ccccc2C1=O`, for which the Potency result was “inactive”.

Take `ClCCOCCCl`: the Potency result was “inactive”.

In the case of `CC(=O)C1CCOC1=O` (stereo not drawn), the “activity change, negative = cytotoxicity” value was 2.19% [at 95 µM] (inactive).

`O=S(=O)(O)OOS(=O)(=O)O`: the Potency entry was “inactive”.

Regarding `CC[N+](=O)[O-]`, the Potency entry is “inactive”.

On to `COC(=O)Nc1cccc(OC(=O)Nc2cccc(C)c2)c1`, for which the Potency result is “inactive”.

`Cc1cccc(N)c1C`: the Potency result was “inactive”.

In the case of `Cc1ccc(N)cc1`, the Potency result is “inactive”.

Take `CNC(=O)O/N=C/C(C)(C)S(C)(=O)=O`: the Potency result is “inactive”.

As to `Cc1ccc(N=C=O)cc1N=C=O`, the Potency entry was “inactive”.

Regarding `COS(=O)(=O)OC`, the Potency entry was “inactive”.

On to `CC(C)c1cccc(C(C)C)c1O`, for which the Potency entry is “inactive”.

With `COC(C)(C)CCCC(C)C/C=C/C(C)=C/C(=O)OC(C)C` (stereo not drawn), the Potency result was “inactive”.

Take `Cc1cccc(C)c1N`: the Potency entry was “inactive”.

`C=CCN=C=S`: the Potency result was “inactive”.

For `Clc1cnc(Oc2ccc(Oc3ncc(Cl)cc3Cl)cc2)c(Cl)c1`, the Potency result was “inactive”.

Regarding `O=[N+]([O-])c1cc([As](=O)(O)O)ccc1O`, the Potency entry is “inactive”.

Take `O=C(O)Cc1ccccc1`: the Potency entry was “inactive”.

In the case of `O=[N+]([O-])c1ccc(Cl)c(Cl)c1`, the Potency result was “inactive”.

For the molecule `O=P1(NCCCl)OCCCN1CCCl` (stereo not drawn), the Potency result was “inactive”.

Consider `CNc1cnn(-c2cccc(C(F)(F)F)c2)c(=O)c1Cl`, for which the Potency entry was “inactive”.

In a further assay the target is Aryl hydrocarbon receptor (Homo sapiens) (UniProt P35869). Briefly: qHTS assay to identify small molecule that activate the aryl hydrocarbon receptor (AhR) signaling pathway (AID 743085).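 For activation: HG2L7.5c1 human HepG2 liver cells with stably integrated DRE-driven firefly reporter.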 Note: nearly all actives have a fitted effect of over 15% in size. Note: potency is the fitted concentration of half-maximal effect. As to conditions: HepG2 AhR-luc (HG2L7.5c1), luciferase, 24 h; series mostly up to 70.3 µM; activation: at the top concentration. In a few lines: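 Measured in HG2L7.5c1 cells: CellTiter-Fluor signal (30 min incubation, 37C) for viability, then luciferase luminescence (30 min, room temperature). Compound contact time was 24 h at 37C, following a 5 h pre-incubation.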
Sequence of Aryl hydrocarbon receptor (Homo sapiens) (P35869 whole entry, looked up): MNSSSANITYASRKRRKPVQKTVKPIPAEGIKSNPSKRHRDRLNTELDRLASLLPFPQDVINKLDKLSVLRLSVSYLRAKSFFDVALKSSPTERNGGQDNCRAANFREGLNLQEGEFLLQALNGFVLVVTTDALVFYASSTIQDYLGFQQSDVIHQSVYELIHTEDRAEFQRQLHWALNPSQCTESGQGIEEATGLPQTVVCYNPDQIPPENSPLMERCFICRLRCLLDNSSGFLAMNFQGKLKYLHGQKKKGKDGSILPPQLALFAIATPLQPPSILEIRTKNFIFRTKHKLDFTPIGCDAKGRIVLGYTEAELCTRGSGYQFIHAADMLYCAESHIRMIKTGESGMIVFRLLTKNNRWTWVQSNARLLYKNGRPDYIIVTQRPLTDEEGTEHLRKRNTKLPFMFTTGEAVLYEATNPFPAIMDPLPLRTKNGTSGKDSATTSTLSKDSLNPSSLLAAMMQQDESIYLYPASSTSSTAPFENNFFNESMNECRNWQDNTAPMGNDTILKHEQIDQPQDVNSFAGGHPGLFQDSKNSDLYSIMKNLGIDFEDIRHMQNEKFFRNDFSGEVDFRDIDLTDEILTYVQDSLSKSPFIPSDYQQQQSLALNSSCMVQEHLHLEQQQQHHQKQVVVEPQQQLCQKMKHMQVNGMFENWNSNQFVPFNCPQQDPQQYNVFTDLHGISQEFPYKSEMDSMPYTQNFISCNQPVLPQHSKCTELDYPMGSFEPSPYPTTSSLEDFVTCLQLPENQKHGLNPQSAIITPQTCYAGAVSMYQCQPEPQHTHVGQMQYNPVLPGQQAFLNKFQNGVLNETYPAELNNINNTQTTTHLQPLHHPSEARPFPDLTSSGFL
As for `CC12CC1(C)C(=O)N(c1cc(Cl)cc(Cl)c1)C2=O` (stereo not drawn), the Potency was 27.2 µM (active) and inactive.

`OCC(O)CCl` (stereo not drawn): the Potency entry is “inactive”.

As to `N#Cc1cccc(C#N)c1`, the Potency entry was “inactive”.

For `Oc1c(Br)cc(Br)cc1Br`, the Potency result was “inactive”.

On to `O=C(O)c1cc(Oc2ccc(C(F)(F)F)cc2Cl)ccc1[N+](=O)[O-]`, for which the Potency result is “inactive”.

Take `Cc1ccc(O)c(C)c1`: the Potency entry was “inactive”.

As to `CNCC(O)c1ccc(O)cc1` (stereo not drawn), the “activation” value was -1.05% [at 32.5 µM] (inactive).

With `CCOC(=O)CC(SP(=O)(OC)OC)C(=O)OCC` (stereo not drawn), the Potency entry was “inactive”.

Turning to `CCOP(=S)(OCC)Oc1cc(C)nc(C(C)C)n1`, the Potency result is “inactive and 6.86 µM (active)”.

For the molecule `CNC(=O)O/N=C/C(C)(C)SC`, the Potency entry is “inactive”.

Regarding `COP(=S)(OC)SCN1C(=O)c2ccccc2C1=O`, the Potency result is “inactive”.

Consider `ClCCOCCCl`, for which the Potency result is “inactive”.

Take `CC(=O)C1CCOC1=O` (stereo not drawn): the “activation” value is 1.59% [at 95 µM] (inactive).

With `O=S(=O)(O)OOS(=O)(=O)O`, the Potency result was “inactive”.

On to `CC[N+](=O)[O-]`, for which the Potency entry is “inactive”.

For the molecule `COC(=O)Nc1cccc(OC(=O)Nc2cccc(C)c2)c1`, the Potency was 27.3 µM (active) and 2.73 µM (active).

`Cc1cccc(N)c1C`: the Potency entry was “inactive and 48.6 µM (active)”.

With `Cc1ccc(N)cc1`, the Potency was 24.5 µM (active) and inactive and 61.1 µM (active).

Consider `CNC(=O)O/N=C/C(C)(C)S(C)(=O)=O`, for which the Potency result is “inactive”.

Regarding `Cc1ccc(N=C=O)cc1N=C=O`, the Potency is 25 µM (active) and 1.08 µM (active).

With `COS(=O)(=O)OC`, the Potency result is “inactive”.

As to `CC(C)c1cccc(C(C)C)c1O`, the Potency entry was “inactive”.

As to `COC(C)(C)CCCC(C)C/C=C/C(C)=C/C(=O)OC(C)C` (stereo not drawn), the Potency result is “inactive and 60.1 µM (active)”.

Consider `Cc1cccc(C)c1N`, for which the Potency result is “inactive”.

Regarding `C=CCN=C=S`, the Potency entry is “inactive”.

As to `Clc1cnc(Oc2ccc(Oc3ncc(Cl)cc3Cl)cc2)c(Cl)c1`, the “activation” value is -1.8% (inactive).

In the case of `O=[N+]([O-])c1cc([As](=O)(O)O)ccc1O`, the Potency result is “inactive”.

Take `O=C(O)Cc1ccccc1`: the Potency result is “inactive”.

With `O=[N+]([O-])c1ccc(Cl)c(Cl)c1`, the “activation” value is 7.79% (inactive).

For `O=P1(NCCCl)OCCCN1CCCl` (stereo not drawn), the Potency result was “inactive”.

In the case of `CNc1cnn(-c2cccc(C(F)(F)F)c2)c(=O)c1Cl`, the Potency was 27.3 µM (active).

System in another assay: not listed separately
The assay can be described thus: qHTS assay to identify small molecule that activate the aryl hydrocarbon receptor (AhR) signaling pathway - cell viability counter screen (AID 743086).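 Note: HepG2 liver cells carrying the AhR DRE luciferase reporter; nearly all actives have a fitted effect of over 45% in size.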 As to conditions: HepG2-AhR-luc viability, CellTiter-Fluor, 24 h; series mostly up to 70.3 µM; viability change, negative = cytotoxic: at the top concentration. In a few lines: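 HepG2-AhR-luc (HG2L7.5c1) cells, 4000/well, were preincubated 5 h at 37C, exposed to compound in qHTS format for 24 hr at 37C, then given CellTiter-Fluor for 30 min; viability was read as fluorescence in the reporter wells.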
For the molecule `CC12CC1(C)C(=O)N(c1cc(Cl)cc(Cl)c1)C2=O` (stereo not drawn), the result was inactive.

For `OCC(O)CCl` (stereo not drawn), the call was inactive.

Regarding `N#Cc1cccc(C#N)c1`, the result was inactive.

In the case of `Oc1c(Br)cc(Br)cc1Br`, the call was inactive.

As to `O=C(O)c1cc(Oc2ccc(C(F)(F)F)cc2Cl)ccc1[N+](=O)[O-]`, the molecule was classed as inactive.

On to `Cc1ccc(O)c(C)c1`, for which the molecule was classed as inactive.

Regarding `CNCC(O)c1ccc(O)cc1` (stereo not drawn), the outcome was inactive.

With `CCOC(=O)CC(SP(=O)(OC)OC)C(=O)OCC` (stereo not drawn), the result was inactive.

Turning to `CCOP(=S)(OCC)Oc1cc(C)nc(C(C)C)n1`, the outcome was inactive.

In the case of `CNC(=O)O/N=C/C(C)(C)SC`, the outcome was inactive.

As for `COP(=S)(OC)SCN1C(=O)c2ccccc2C1=O`, the molecule was called inactive.

For the molecule `ClCCOCCCl`, the result was inactive.

For `CC(=O)C1CCOC1=O` (stereo not drawn), the “viability change, negative = cytotoxic” value was 12.3% [at 95 µM] (inactive).

Take `O=S(=O)(O)OOS(=O)(=O)O`: the molecule was classed as inactive.

For `CC[N+](=O)[O-]`, the molecule was called inactive.

`COC(=O)Nc1cccc(OC(=O)Nc2cccc(C)c2)c1`: the molecule was classed as inactive.

In the case of `Cc1cccc(N)c1C`, the molecule was called inactive.

In the case of `Cc1ccc(N)cc1`, the molecule was called inactive.

On to `CNC(=O)O/N=C/C(C)(C)S(C)(=O)=O`, for which the result was inactive.

For the molecule `Cc1ccc(N=C=O)cc1N=C=O`, the molecule was called inactive.

On to `COS(=O)(=O)OC`, for which the result was inactive.

For the molecule `CC(C)c1cccc(C(C)C)c1O`, the outcome was inactive.

Turning to `COC(C)(C)CCCC(C)C/C=C/C(C)=C/C(=O)OC(C)C` (stereo not drawn), the outcome was inactive.

Consider `Cc1cccc(C)c1N`, for which the molecule was called inactive.

As to `C=CCN=C=S`, the molecule was classed as inactive.

In the case of `Clc1cnc(Oc2ccc(Oc3ncc(Cl)cc3Cl)cc2)c(Cl)c1`, the result was inactive.

On to `O=[N+]([O-])c1cc([As](=O)(O)O)ccc1O`, for which the molecule was called inactive.

Turning to `O=C(O)Cc1ccccc1`, the molecule was called inactive.

Take `O=[N+]([O-])c1ccc(Cl)c(Cl)c1`: the outcome was inactive.

Take `O=P1(NCCCl)OCCCN1CCCl` (stereo not drawn): the result was inactive.

On to `CNc1cnn(-c2cccc(C(F)(F)F)c2)c(=O)c1Cl`, for which the result was inactive.
